Experimental data from PubChem BioAssay (EPA / NIEHS).
Activity calls are given as the source filed them. Rule for the calls: active = hit-call score of the fitted dose curve at least 0.9, where 1 is the maximum; inactive = score below 0.9.

These molecules were tested against Bile acid receptor (Homo sapiens) (UniProt Q96RI1) (assay: ATG_IR1_CIS: Attagene CIS-FACTORIAL HepG2 Assay for human Nuclear Receptor Subfamily 1 Group H Member 4 (NR1H4), IR1 submotif (AID 2282946)). Settings: IR1 reporter transcription, actives raise or lower the signal.
Sequence of Bile acid receptor (Homo sapiens) (Q96RI1 whole entry, looked up): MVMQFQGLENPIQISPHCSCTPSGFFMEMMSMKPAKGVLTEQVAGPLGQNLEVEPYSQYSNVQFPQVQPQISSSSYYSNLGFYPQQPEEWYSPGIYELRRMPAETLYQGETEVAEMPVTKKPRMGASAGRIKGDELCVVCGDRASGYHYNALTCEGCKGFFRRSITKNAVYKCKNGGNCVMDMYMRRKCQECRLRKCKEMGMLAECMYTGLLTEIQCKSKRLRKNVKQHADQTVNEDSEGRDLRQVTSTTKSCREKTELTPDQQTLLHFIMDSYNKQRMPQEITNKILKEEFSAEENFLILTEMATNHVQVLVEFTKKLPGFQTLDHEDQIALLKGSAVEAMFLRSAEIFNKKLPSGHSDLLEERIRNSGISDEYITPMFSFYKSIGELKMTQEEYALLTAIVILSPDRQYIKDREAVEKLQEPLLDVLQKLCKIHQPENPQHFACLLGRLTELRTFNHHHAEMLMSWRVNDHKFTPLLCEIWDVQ
Method: ATG_CIS is a cell-based, multiplexed-readout assay that uses HepG2, a human liver cell line, with measurements taken at 24 hours after chemical dosing in a 24-well plate.ATG_IR1_CIS is one of 52 assay component(s) measured or calculated from the ATG_CIS assay. It is designed to make measurements of mRNA induction, a form of inducible reporter, as detected with fluorescence intensity signals by Reverse transcription polymerase chain reaction (RT-PCR) and Capillary electrophoresis technology.Data from the assay component ATG_IR1_CIS was analyzed into 1 assay endpoint. This assay endpoint, ATG_IR1_CIS, was analyzed with bidirectional fitting relative to DMSO as the negative control and baseline of activity. Using a type of inducible reporter, measures of mRNA for gain or loss-of-signal activity can be used to understand the reporter gene at the transcription factor-level as they relate to the gene NR1H4. Furthermore, this assay endpoint can be referred to as a primary readout, because this assay has produced multiple assay endpoints where this one serves a reporter gene function. To generalize the intended target to other relatable targets, this assay endpoint is annotated to the nuclear receptor intended target family, where the subfamily is non-steroidal.
Human liver HepG2 cells are transiently transfected with multiple reporter transcription units (MRTUs) in 6-well plates using FuGene 6 reagent (Roche; 3 ml FuGene/1 mg DNA). The MRTU constructs are regulated by a cis-regulating element (promoter). […] A major difference between the CIS and TRANS system is that in CIS activities of endogenous TFs are measured, whereas the TRANS assay evaluates changes in activities of exogenous, chimeric NR-Gal4 proteins. […] At the end of 24 hour incubation, total RNA was isolated using TriZol reagent (Invitrogen). The isolated RNA is then reverse-transcribed using oligo(dT) primer and Mo-MLV reverse transcriptase (Invitrogen) with DNAse I (Ambion) treatment for 30 min. The one-tenth of the produced cDNA was amplified by PCR using Taq DNA polymerase (Invitrogen) and two reporter sequence-specific primers. The PCR products were fluorescently labeled by primer extension with 6-arboxyfluorescein (6-FAM) 5'-labeled reporter sequence-specific primer (2 min at 95 C, 20 s at 68 C and 10 min at 72 C) and these products were digested with 5U of HpaI (New England Biolabs) for 2h at 37 C. The fragments were purified using Qiaquick PCR columns (Qiagen), analyzed on an ABI 3130xL genetic analyzer (Applied Biosystems) with peak positions identified by using a set of X-rhodamine (ROX)-labeled MapMarker1000 molecular weight standards (BioVentures). The raw capillary electrophoresis data was processed using Attagraph software (Attagene).

outcome, inactive:
COCCOCCOCCOC, Cc1ccc(O)cc1, CCOC(=O)CC(CC(=O)OCC)(OC(C)=O)C(=O)OCC, CCCCCCCCCCCCc1ccccc1, CC(C)CCCCCCCOC(=O)CCCCC(=O)OCCCCCCCC(C)C, Cc1ccc(C)c(O)c1, C1=CCCC=CCCC=CCC1, CCNc1ccccc1, COC(=O)c1c(Cl)c(Cl)c(C(=O)OC)c(Cl)c1Cl, CC(C)(O)c1coc(S(=O)(=O)NC(=O)Nc2c3c(cc4c2CCC4)CCC3)c1, Fc1ccccc1[C@@H](F)COC1CCC(Nc2ncnc3[nH]ncc23)CC1 (some centres undefined), COc1ccc(/C=C/S(=O)(=O)NC(=O)c2ccc(C)cc2Cl)cc1, Nc1cccc(N)c1, Cc1c(-c2cccnc2)c2ccccc2n1CCCCC(=O)O, Cn1c(=O)cc(Oc2ccc(F)cc2F)c2cnc(NCC(C)(C)O)nc21, CCCCC(CC)COC(=O)c1ccc(C(=O)OCC(CC)CCCC)cc1 (centres undefined), CN(C)c1ccc(Cc2ccc(N(C)C)cc2)cc1, CCOCCO, COCCOc1cc2cc(C(=O)NC3CCN(C(C)C)CC3)n(CC(=O)Nc3ccc(Cl)cn3)c2cn1, Cc1[nH]cnc1C[C@H]1CCc2c(C)c3ccccc3n2C1=O, CC(C)=CCC/C(C)=C\CO, C1N2CN3CN1CN(C2)C3, CC[C@H](C)C(=O)O[C@H]1C[C@@H](C)C=C2C=C[C@H](C)[C@H](CC[C@@H]3C[C@@H](O)CC(=O)O3)[C@H]21, CC(C)=CCC/C(C)=C/CO, COc1cccc(-c2ccc(/C=C\CN3CCCCCC3)cc2Cl)c1, O=C1CCCCCN1, CC1(C)C(=O)N(Br)C(=O)N1Br, CC(O)CN(CCN(CC(C)O)CC(C)O)CC(C)O (centres undefined), CCCCC(CC)COC(=O)CCCCCCCCC(=O)OCC(CC)CCCC (centres undefined), CCOCCOCCOCCO

AC50, active:
CCN(C(=O)c1cc(C)cc(OC[C@H](C)Nc2ccncc2)c1)C(C)C 42 µM, CCc1cc(SCc2sc(-c3ccc(C(F)(F)F)cc3)nc2CN2CCN(c3ccc(OC)cc3)CC2)ccc1OCC(=O)O 3.93 µM, Oc1ccc2c(c1)-c1ccccc1C2 1.3 µM, CCOc1cccc(-n2cc(C(=O)N3CCN(c4cc(C(=O)O)c5ccccc5c4)CC3)nc2-c2ccc(C)cc2)c1 24.8 µM, CNS(=O)(=O)c1cc(C(=O)N2CCC(CCN3C4CCC3CC(n3c(C)nc5ccccc53)C4)(c3cccc(F)c3)CC2)c(Cl)cc1F (centres undefined) 3.85 µM, CCCCCCCCCCCCCCCO 41.3 µM, CCOC(=O)c1ccc(C2CCC(NC[C@H](O)COc3ccc(O)c(NS(C)(=O)=O)c3)CC2)cc1 (some centres undefined) 53.2 µM, CC(C)c1cccc(C(C)C)c1N1C(=O)c2ccc(O)cc2C1=O 69.5 µM, COc1ccc2sc(C(=O)Nc3nnn[nH]3)c(OC(C)C)c2c1 67.6 µM
